PfHsp40 yeast: rescue of yeast from PfHsp40 toxicity, primary screen, S. cerevisiae, ATP luminescence; S. cerevisiae expressing PfHsp40, growth rescue; growth rescue, % at 12.5 µM; 340,000 compounds, 0.68% hits; in the data active = growth rescue above about 28%, passing the limit was not always enough; inconclusive = no clear call, values can overlap the other calls;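 note: yeast W303a lacking pdr1 and pdr3 grown in galactose medium; growth measured after three days at 30 °C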
PrP 5UTR inh: inhibition of PrP 5' UTR reporter expression; cell-based PrP 5' UTR mRNA reporter, plate reader; inhibition, % (no concentration beside the values); 340,000 compounds, 0.35% hits; AID 488862, 2010; in the data active = inhibition above about 52%; note: 0 = median of the neutral control wells
CCHF vOTU inh: CCHFV vOTU protease inhibitors, primary screen, biochemical, Pep-AMC substrate, fluorescence; AID 651958, 2012; inhibition, % at 11.5 µM; 370,000 compounds, 0.55% hits; Crimean-Congo hemorrhagic fever virus L polyprotein viral ovarian tumor (vOTU) protease …; in the data active = inhibition above about 30%; note: 0% = vehicle wells with enzyme and 100% = no enzyme wells
ugtP null kill: growth inhibition of ugtP-null S. aureus, primary screen, RN4220 ugtP deletion, OD600; AID 1259309, 2017; growth inhibition, % (concentration not given with the values); 16 h; 330,000 compounds, 0.54% hits; in the data active = growth inhibition above about 68%;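 note: plate controls were untreated wells for no effect and antibiotic for full effect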
PrPC surface inh: inhibitors of human cell surface prion protein PrPC, primary screen, cell-based, TR-FRET. Major prion protein (Homo sapiens), P04156. TR-FRET read-out. inhibition, % at 13.8 µM. 370,000 compounds, 0.43% hits. AID 720596, 2013; in the data active = inhibition above about 24%; note: 0% = median of the test wells and 100% = reference compound wells
RN4220 kill: growth inhibition of S. aureus RN4220, primary screen, OD600; 16 h; inhibition, % (test concentration not listed); 330,000 compounds, 0.33% hits; in the data active = inhibition above about 85%;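 note: plate controls were untreated cells for no effect and reference antibiotic for full effect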
An asterisk follows results filed as active; ? = inconclusive; . = no result shown. An excerpt weighted towards active compounds, which were near 2.1% of everything screened.

SMILES	PfHsp40 yeast	PrP 5UTR inh	CCHF vOTU inh	ugtP null kill	PrPC surface inh	RN4220 kill
Cc1ccccc1C=NNC(=O)CSc1nc2ccccc2o1	.	.	.	4.4	.	-1.4
CC(CC(O)C1OC1(C)C)C1=C2CC(O)C3[C@@]4(C)CCC(=O)C(C)(C)C4CC[C@]3(C)[C@@]2(C)CC1 (stereo partly specified)	.	.	.	-0.2	.	0.5
CC1c2cccc(O)c2C(=O)C2C(=O)C3(O)C(=O)C(C(N)=O)C(=O)C(N(C)C)C3C(O)C21 (stereo unspecified)	.	.	.	99.4*	.	92.8*
CCN(CC)S(=O)(=O)c1ccc(/C(O)=C2/C(=O)C(=O)N(CCOC)C2c2ccccc2)cc1 (stereo unspecified)	96.8*	-8.6	7.4	3.5	-3.4	0.9
O=C(Nc1cccc(Cl)c1N1CCCC1)c1cc2ccccc2o1	-0.5	-33.8	8.4	88.7*	6.5	-12.2
C[C@H]1CC[C@@]2(C)[C@@H](CC[C@@H]3[C@@H]2CC[C@]2(C)[C@@H](O)CC[C@@H]32)C1	0.5	-8.0	-7.4	99.2*	-5.8	93.7*
CN1CCN(c2c(F)cc3c(=O)c(C(=O)O)cn4c3c2SCC4)CC1	0.0	-15.7	-52.4	99.2*	8.7	98.8*
Cc1cc(N2C(=O)C(O)=C(C(=O)c3ccco3)C2c2ccc(Cl)cc2)no1 (stereo unspecified)	0.0	-13.9	15.4	73.4	5.3	87.1*
COCc1ccc(O)c2ncccc12	0.8	-4.6	-3.7	97.6*	-3.5	98.5*
NC(=O)C1CC2(CC(c3cccc(NC(=O)C4CCC(=O)N4)c3)=NO2)CN1C(=O)Cc1ccc([N+](=O)[O-])cc1 (stereo unspecified)	.	.	.	-0.6	.	2.5
N#C/C(=C\c1cc([N+](=O)[O-])ccc1Cl)C(N)=O	-0.1	-19.7	13.6	4.6	-15.7	6.2
COC(=O)C1=C(c2ccc(OC)c(OC)c2)CC2CCC1N2C(=O)NCCOc1ccccc1Cl (stereo unspecified)	.	.	.	-0.7	.	4.5
CC1CCCN(Cc2c(C(=O)N3CCc4ccccc4C3)nc3ccc(Cl)cn23)C1 (stereo unspecified)	54.7*	-8.0	19.9	8.1	4.4	3.0
Cc1ccc(-c2nc3c(Cl)cc(Cl)cc3c(=O)n2O)cc1	?	-5.1	4.7	99.2*	2.7	98.6*
COc1ccc(C(=O)Nc2ccc(S(=O)(=O)N3CCCCC3)cc2)cc1OC	0.5	-11.7	12.1	9.2	2.3	-6.9
CC(=O)OCC(=O)[C@@]12OC3(CCCC3)OC1CC1C3CCC4=CC(=O)C=C[C@]4(C)[C@@]3(F)C(O)C[C@@]12C (stereo partly specified)	.	.	.	-10.2	.	0.4
Cc1ccc(C(=O)NN=Cc2ccc([N+](=O)[O-])s2)cn1	.	.	.	87.6*	.	67.6
COc1cc(OC)c([C@H]2C=C(C)[C@H]3C[C@@H]2C3(C)C)c(OC)c1	-1.5	-21.1	-10.0	94.1*	1.7	-6.6
CC(C)CC(CO)Nc1nc(Nc2cccc(Cl)c2)c2ncn(C(C)C)c2n1 (stereo unspecified)	.	.	.	-3.8	.	-4.9
CCOC(=O)/C(C#N)=C1/C=C(C)NC(c2ccccc2O)=N1	-0.7	.	0.0	83.2*	5.2	80.8
O=C(Nc1ncccc1O)c1cccc(S(=O)(=O)N2CCCc3ccccc32)c1	62.3*	-2.3	-0.1	0.8	-4.1	12.9
O=S(=O)(c1ccccc1)[C@@]1(c2ccccc2)CC2ON=C(c3cccc(-c4ccccc4)c3)C2C1 (stereo partly specified)	.	.	.	1.5	.	-2.1
NC(Cc1ccc(Cl)cc1)c1csc(NC(=O)NCCc2ccccc2)n1 (stereo unspecified)	.	.	10.9	.	-10.6	.
CCOC(=O)C1(Cc2cccc(Cl)c2)CCCN(C(=O)c2occc2C)C1 (stereo unspecified)	121.6*	-8.9	4.0	5.8	11.4	9.9
CC(C)Oc1ccc(CCC(=O)NN=Cc2ccc3c(c2)OCO3)cc1	.	.	.	2.2	.	-2.0
SMILES	PfHsp40 yeast	PrP 5UTR inh	CCHF vOTU inh	ugtP null kill	PrPC surface inh	RN4220 kill
CCc1ccc2c(c1)/C(=C/C(=O)c1cccs1)C(=O)N2	1.2	-1.5	-6.2	97.1*	-2.8	97.0*
COC(=O)C(Cc1ccccc1)C(C)OS(N)(=O)=O (stereo unspecified)	.	.	.	2.0	.	4.1
Cc1nn(Cc2ccccc2Cl)c(Cl)c1C(=O)O	0.2	-3.2	12.9	5.2	6.7	12.0
CCCOc1ccc(N2C(=O)CC(N3CCC(O)(c4cccc(C(F)(F)F)c4)CC3)C2=O)cc1 (stereo unspecified)	28.4*	-23.8	0.9	-5.0	6.3	-0.1
Nc1c(N(Cc2ccco2)C(=O)COc2ccc(Cl)cc2)c(=O)[nH]c(=O)n1Cc1ccccc1	-1.1	-1.4	16.0	3.1	-0.1	5.8
O=C(Nc1cccc(-c2csc(Nc3ccc(Cl)cc3)n2)c1)c1cccc(C(F)(F)F)c1	?	-19.4	14.1	76.1	13.2	88.9*
O=C1c2ccccc2NC(c2ccc(Cl)cc2Cl)N1O (stereo unspecified)	292.3*	19.7	4.2	-6.4	4.0	-9.4
NC(=S)N/N=C/c1cccc(/C=N/NC(N)=S)c1	0.0	2.2	1.2	.	-2.9	.
O=C(Nc1ccc(N2CCOCC2)c2nonc12)C1CCCC1	1.0	-32.4	9.2	4.1	-21.9	0.1
CC[n+]1c(/C=C/C=C/c2ccc(N(C)C)cc2)sc2ccccc21	244.7*	5.0	15.5	81.8*	-78.1	88.4*
O=C(CSc1cccc[n+]1[O-])c1cc(Cl)ccc1Cl	80.2*	-45.1	-2.1	11.1	-0.1	7.7
CCC1(O)C(=O)OCc2c1cc1n(c2=O)Cc2cc3cc(O)ccc3nc2-1 (stereo unspecified)	-0.8	22.7	-31.9	.	-15.7	.
O=C1C(=O)c2c(C(=O)c3ccccc3)coc2-c2ccccc21	8.1	-72.0	23.9	85.9*	1.5	93.5*
COc1ccc2c(c1)OC[C@H]1[C@H]2N2C(=O)c3cc(OC)ccc3NC(=O)[C@@]2(C)[C@H]1c1ccccc1	116.5*	-25.1	-7.9	.	17.5	.
O=C(Nc1ccc(Br)c(C(F)(F)F)c1)c1ccc(C(F)(F)F)cc1	.	.	15.5	99.0*	-3.7	100.5*
COc1ccc(/C=C2/SC(=S)N(NS(=O)(=O)c3ccc(C)cc3)C2=O)cc1	0.1	-17.7	16.4	81.7*	-10.2	64.1
S=c1[nH]c(-c2ccccc2)cn1N=Cc1ccc(Br)cc1	.	.	.	4.6	.	3.6
C#CCOCCOCCOCCNc1nc(N2CCN(C(=O)CCCCCCCCCCNC(=O)[C@@H](CCSC)n3cc(CCO)nn3)CC2)nc(N2CCN(C(=O)CCCCCCCCCCNC(=O)[C@H](CCC(=O)O)n3cc(CCCCCN)nn3)CC2)n1	0.5	-15.3	.	.	.	.
COC(=O)C1=C(C)NC(=O)C1=Cc1cc(C)n(-c2cc(C)cc(C)c2)c1C	.	.	.	-4.5	.	6.1
Cc1cc(C)cc(OCC(=O)NNC(=S)NC(=O)C2CC2)c1	112.0*	-33.7	-6.1	33.4	-0.8	68.2
O=[N+]([O-])c1ccc(C=Nc2cccc3ccccc23)s1	-0.5	-43.8	.	97.4*	.	98.0*
COC(=O)C1=C(c2cccc(C#N)c2)CC2CCC1N2C(=O)NCC1CC1 (stereo unspecified)	.	.	.	-1.4	.	5.7
Cc1nc(N)nc(N)c1/C=C/C(C)(C)c1ccc(Cl)cc1	151.0*	50.4	-0.9	99.7*	21.2	99.0*
COc1cc(C=NNC(=O)C(=O)NCC2CCCO2)cc(Cl)c1O (stereo unspecified)	.	.	.	1.4	.	-0.8
COC1OC2O[C@@]3(C)CCC4C(C)CCC(C1C)[C@@]24OO3 (stereo partly specified)	.	.	.	4.6	.	6.6

Screening results: PubChem BioAssay, several laboratories
